Consider ten compounds from PubChem BioAssay (NCI).

About 79,000 compounds went through this panel and 15% of them were active in at least one assay; those are over-represented in the sample as a whole. Values without a mark were called inactive. The source made the active and inactive calls. No stated cut-off is given here; in the data, active means growth inhibition above about 70%; inactive means the rest.

Assay [1] can be described thus: NCI Yeast Anticancer Drug Screen. Data for the rad50 strain (AID 155).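 Further: 0% = growth of vehicle-only cultures of the same strain.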 Particulars: S. cerevisiae rad50 strain growth inhibition, active compounds read high. A digest of the protocol: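 Readout: growth inhibition relative to vehicle-treated cultures. Compound exposure was carried out in a genetically defined yeast strain deficient in DNA damage repair.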
A short description of assay [2]: NCI Yeast Anticancer Drug Screen. Data for the mec2-1 strain (AID 157). Particulars: S. cerevisiae mec2-1 strain, active compounds read high. The method in brief:
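Test agents were screened against the mec2-1 yeast strain, with defined DNA repair or cell cycle alteration. Growth was scored as inhibition against vehicle-only controls.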

A short description of assay [3]: NCI Yeast Anticancer Drug Screen. Data for the sgs1 mgt1 strain (AID 161).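 Further: 0% = growth of cultures given vehicle only.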 Particulars: S. cerevisiae sgs1 mgt1 strain, active compounds read high. A digest of the protocol:
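Mutant yeast exposed to compound; growth scored against vehicle-only wells.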

Assay [4] can be described thus: NCI Yeast Anticancer Drug Screen. Data for the cln2 rad14 strain (AID 165).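 Further: 0% = growth equal to vehicle treated cultures.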 To be noted: S. cerevisiae cln2 rad14 strain, active compounds read high. The method in brief:
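Growth of compound-exposed yeast (cln2 rad14 genotype) measured and expressed as inhibition relative to vehicle.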

Assay [5] in a line: NCI Yeast Anticancer Drug Screen. Data for the bub3 strain (AID 167). To be noted: S. cerevisiae bub3 mutant strain, active compounds read high. A digest of the protocol: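 Readout: yeast growth inhibition, expressed relative to vehicle-only wells. The test organism is a mutant strain from a panel with lesions in DNA repair or checkpoint genes.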
A short description of assay [6]: NCI Yeast Anticancer Drug Screen. Data for the mlh1 rad18 strain (AID 175). Particulars: S. cerevisiae mlh1 rad18 strain growth inhibition, active compounds read high. A digest of the protocol: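 In this whole-cell yeast screen, a strain with altered DNA damage repair is challenged with compound, and its growth is measured against matched vehicle-treated controls.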
Setting [7] is: at 5.0 µM (retest, dose inferred, filed as 0.5).
Setting [8] is: at 50.0 µM (retest, dose inferred, filed as 5.0).

On to `Cc1cc(N=Nc2ccccc2C)c(N)cc1N`, for which the growth inhibition is -12% in assay [1] (setting [7]); 56% in assay [1] (setting [8]); 99.2% (active) in assay [1] (at 50.0 µM); -11% in assay [2] (setting [7]); 97% (active) in assay [2] (setting [8]); 99.2% (active) in assay [2] (at 50.0 µM). For the same compound, the growth inhibition in assay [3] (setting [7]) is 4%; in assay [3] (setting [8]) it was 90% (active); in assay [3] (at 50.0 µM), 99.5% (active); in assay [4] (setting [7]), -27%; in assay [4] (setting [8]), 40%; in assay [4] (at 50.0 µM), 98.3% (active). Further, the growth inhibition was -14% in assay [5] (setting [7]); 86% (active) in assay [5] (setting [8]); 99.3% (active) in assay [5] (at 50.0 µM); -13% in assay [6] (setting [7]); 90% (active) in assay [6] (setting [8]); 99.5% (active) in assay [6] (at 50.0 µM).

Regarding `O=C(O)CCn1c2ccccc2c2ccccc21`, the growth inhibition in assay [1] (setting [7]) was 6%; in assay [1] (setting [8]) it was 45%; in assay [1] (at 50.0 µM) it was 24.6%; in assay [2] (setting [7]), -13%; in assay [2] (setting [8]), 52%; in assay [2] (at 50.0 µM), 36.4%. For the same compound, the growth inhibition in assay [3] (setting [7]) was -1%; in assay [3] (setting [8]) it was 68%; in assay [3] (at 50.0 µM), 40.5%; in assay [4] (setting [7]), -10%; in assay [4] (setting [8]), 42%; in assay [4] (at 50.0 µM) it was 15.1%. Besides, the growth inhibition is -6% in assay [5] (setting [7]); 61% in assay [5] (setting [8]); 55.5% in assay [5] (at 50.0 µM); -4% in assay [6] (setting [7]); 49% in assay [6] (setting [8]); 66% in assay [6] (at 50.0 µM).

In the case of `CCOC(=O)CSC(=S)N1CCOCC1`, the growth inhibition was -3% in assay [1] (setting [7]); -2% in assay [1] (setting [8]); 37% in assay [1] (at 50.0 µM); -2% in assay [2] (setting [7]); -10% in assay [2] (setting [8]); -9.1% in assay [2] (at 50.0 µM). Also, the growth inhibition in assay [3] (setting [7]) was -4%; in assay [3] (setting [8]), -6%; in assay [3] (at 50.0 µM) it was -10.6%; in assay [4] (setting [7]), -5%; in assay [4] (setting [8]) it was -9%; in assay [4] (at 50.0 µM), -32.2%. Moreover, the growth inhibition in assay [5] (setting [7]) was -1%; in assay [5] (setting [8]), -6%; in assay [5] (at 50.0 µM) it was -3.9%; in assay [6] (setting [7]), -2%; in assay [6] (setting [8]) it was 0%; in assay [6] (at 50.0 µM), -29.2%.

In the case of `C[C@H](CCC1=NCCN1)[C@H]1CC[C@H]2[C@@H]3[C@H](O)C[C@@H]4C[C@H](O)CC[C@]4(C)[C@H]3CC[C@]12C`, the growth inhibition in assay [1] (setting [7]) was -19%; in assay [1] (setting [8]), 99% (active); in assay [1] (at 50.0 µM), 91.5% (active); in assay [2] (setting [7]), -2%; in assay [2] (setting [8]), 100% (active); in assay [2] (at 50.0 µM), 93% (active). Moreover, the growth inhibition in assay [3] (setting [7]) was 3%; in assay [3] (setting [8]) it was 100% (active); in assay [3] (at 50.0 µM), 91.7% (active); in assay [4] (setting [7]), -6%; in assay [4] (setting [8]) it was 99% (active); in assay [4] (at 50.0 µM), 91% (active). In addition, the growth inhibition is 0% in assay [5] (setting [7]); 99% (active) in assay [5] (setting [8]); 91.6% (active) in assay [5] (at 50.0 µM); 4% in assay [6] (setting [7]); 99% (active) in assay [6] (setting [8]); 91% (active) in assay [6] (at 50.0 µM).

For `Clc1ncccc1-n1cccc1/C=N\N=C/c1cccn1-c1cccnc1Cl`, the growth inhibition was 5% in assay [1] (setting [7]); 98% (active) in assay [1] (setting [8]); 7.25% in assay [1] (at 50.0 µM); 5% in assay [2] (setting [7]); 98% (active) in assay [2] (setting [8]); 6.3% in assay [2] (at 50.0 µM). For the same compound, the growth inhibition in assay [3] (setting [7]) is 8%; in assay [3] (setting [8]) it was 94% (active); in assay [3] (at 50.0 µM), -10.6%; in assay [4] (setting [7]) it was 4%; in assay [4] (setting [8]), 93% (active); in assay [4] (at 50.0 µM), 30.4%. The growth inhibition is 6% in assay [5] (setting [7]); 97% (active) in assay [5] (setting [8]); -4.95% in assay [5] (at 50.0 µM); -1% in assay [6] (setting [7]); 99% (active) in assay [6] (setting [8]); 21.7% in assay [6] (at 50.0 µM).

In the case of `O=S1(=O)c2ccccc2C(O)(c2ccccc2)c2cc3ccccc3n21` (stereo not given), the growth inhibition is 9% in assay [1] (setting [7]); 95% (active) in assay [1] (setting [8]); 95.8% (active) in assay [1] (at 50.0 µM); 9% in assay [2] (setting [7]); 96% (active) in assay [2] (setting [8]); 95.5% (active) in assay [2] (at 50.0 µM). Moreover, the growth inhibition in assay [3] (setting [7]) is 12%; in assay [3] (setting [8]), 97% (active); in assay [3] (at 50.0 µM), 94.2% (active); in assay [4] (setting [7]) it was 9%; in assay [4] (setting [8]), 95% (active); in assay [4] (at 50.0 µM) it was 94.9% (active). Further, the growth inhibition in assay [5] (setting [7]) was 5%; in assay [5] (setting [8]), 96% (active); in assay [5] (at 50.0 µM), 94.3% (active); in assay [6] (setting [7]), 8%; in assay [6] (setting [8]), 95% (active); in assay [6] (at 50.0 µM), 95.5% (active).

For `O=C1C2C3C=CC(C2C(=O)N1CN1CCOCC1)C1C2C(=O)N(CN4CCOCC4)C(=O)C2C31` (stereo not given), the growth inhibition in assay [1] (setting [7]) was -6%; in assay [1] (setting [8]) it was -10%; in assay [1] (at 50.0 µM), 1.85%; in assay [2] (setting [7]) it was 11%; in assay [2] (setting [8]), 3%; in assay [2] (at 50.0 µM), 10.2%. For the same compound, the growth inhibition is -4% in assay [3] (setting [7]); -25% in assay [3] (setting [8]); -1.35% in assay [3] (at 50.0 µM); -26% in assay [4] (setting [7]); -7% in assay [4] (setting [8]); 39% in assay [4] (at 50.0 µM). For the same compound, the growth inhibition is 1% in assay [5] (setting [7]); -9% in assay [5] (setting [8]); -17.8% in assay [5] (at 50.0 µM); -31% in assay [6] (setting [7]); -12% in assay [6] (setting [8]); 0.8% in assay [6] (at 50.0 µM).

Regarding `COc1ccc(CN2COc3c(cc(C)c4cccnc34)C2)cc1`, the growth inhibition in assay [1] (setting [7]) was 14%; in assay [1] (setting [8]) it was 92% (active); in assay [1] (at 50.0 µM), 65%; in assay [2] (setting [7]) it was 8%; in assay [2] (setting [8]), 93% (active); in assay [2] (at 50.0 µM), 47.5%. Further, the growth inhibition in assay [3] (setting [7]) is 23%; in assay [3] (setting [8]), 92% (active); in assay [3] (at 50.0 µM), 64.1%; in assay [4] (setting [7]), 16%; in assay [4] (setting [8]), 93% (active); in assay [4] (at 50.0 µM), 39.9%. Besides, the growth inhibition in assay [5] (setting [7]) is -3%; in assay [5] (setting [8]), 95% (active); in assay [5] (at 50.0 µM), 61.4%; in assay [6] (setting [7]), 20%; in assay [6] (setting [8]), 93% (active); in assay [6] (at 50.0 µM) it was 79.9% (active).

For `CN1N=C2c3ccccc3CC[C@H]2C1c1cccc(O)c1` (stereo not given in full), the growth inhibition in assay [1] (setting [7]) is -36%; in assay [1] (setting [8]), 65%; in assay [1] (at 50.0 µM), 52.7%; in assay [2] (setting [7]), 5%; in assay [2] (setting [8]), 34%; in assay [2] (at 50.0 µM), 23.4%. Also, the growth inhibition is -16% in assay [3] (setting [7]); 88% (active) in assay [3] (setting [8]); 69.2% in assay [3] (at 50.0 µM); 24% in assay [4] (setting [7]); 83% (active) in assay [4] (setting [8]); 43.8% in assay [4] (at 50.0 µM). The growth inhibition is 21% in assay [5] (setting [7]); 78% (active) in assay [5] (setting [8]); 67.2% in assay [5] (at 50.0 µM); -16% in assay [6] (setting [7]); 82% (active) in assay [6] (setting [8]); 35.9% in assay [6] (at 50.0 µM).

`CCCN(CCC)CC(O)c1ccc2ccc3ccc(Cl)cc3c2c1` (stereo not given): the growth inhibition in assay [1] (setting [7]) was 20%; in assay [1] (setting [8]) it was 98% (active); in assay [1] (at 50.0 µM) it was 99.8% (active); in assay [2] (setting [7]) it was 18%; in assay [2] (setting [8]), 98% (active); in assay [2] (at 50.0 µM), 99.8% (active). Further, the growth inhibition in assay [3] (setting [7]) was 39%; in assay [3] (setting [8]) it was 99% (active); in assay [3] (at 50.0 µM) it was 99.8% (active); in assay [4] (setting [7]) it was 29%; in assay [4] (setting [8]), 98% (active); in assay [4] (at 50.0 µM) it was 99.6% (active). Moreover, the growth inhibition is 38% in assay [5] (setting [7]); 98% (active) in assay [5] (setting [8]); 99.5% (active) in assay [5] (at 50.0 µM); 27% in assay [6] (setting [7]); 99% (active) in assay [6] (setting [8]); 99.8% (active) in assay [6] (at 50.0 µM).
